Assay [1] can be described thus: qHTS assay to identify small molecule antagonists of the thyroid receptor (TR) signaling pathway (AID 743065). Note: series mostly up to about 70 µM; nearly all actives have a fitted effect of over 55% in size. The gist of the method: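 GH3.TRE-Luc rat pituitary cells (two TREs driving luciferase) were dosed with compound, then stimulated with 1 nM T3 (final) for 23.5 h at 37 C. ONE-Glo luminescence was the read-out, with CellTiter-Fluor fluorescence as the cytotoxicity counter-screen.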
(Quantitative high-throughput screening tests each substance at several concentrations.)

Assay [2] concerns thyroid hormone receptor (rat, GH3 cells). Nature of the assay: qHTS assay to identify small molecule agonists of the thyroid receptor (TR) signaling pathway (AID 743066; calls by dose curve).
The target of assay [3] is Estrogen receptor (Homo sapiens) (UniProt P03372). The assay can be described thus: qHTS assay to identify small molecule antagonists of the estrogen receptor alpha (ER-alpha) signaling pathway (AID 743069; active = well fitted curve in the direction sought with a large enough effect in the signal ratio in the repeat runs, not every such curve was filed as active; the % refers to the signal ratio). The essentials:
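HEK293 ER-alpha-UAS-bla GripTite cells, held overnight in 2% charcoal-stripped FBS, 5,000 cells/well, preincubated 4 h, then compound plus 17beta-estradiol for 18 h at 37C. Beta-lactamase read by LiveBLAzer B/G FRET substrate, 2 h at room temperature.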

Assay [4] can be described thus: qHTS assay to identify small molecule antagonists of the estrogen receptor alpha (ER-alpha) signaling pathway - cell viability counter screen (AID 743074; calls by dose curve;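 note: HEK293 cells carrying ER-alpha-UAS-bla reporter stimulated with 17beta-estradiol; nearly all actives have a fitted effect of over 45% in size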).
The target in assay [5] is Estrogen receptor (Homo sapiens) (UniProt P03372). Nature of the assay: qHTS assay to identify small molecule agonists of the estrogen receptor alpha (ER-alpha) signaling pathway (AID 743075; calls by dose curve).
Estrogen receptor (Homo sapiens), sequence (P03372 whole entry, looked up): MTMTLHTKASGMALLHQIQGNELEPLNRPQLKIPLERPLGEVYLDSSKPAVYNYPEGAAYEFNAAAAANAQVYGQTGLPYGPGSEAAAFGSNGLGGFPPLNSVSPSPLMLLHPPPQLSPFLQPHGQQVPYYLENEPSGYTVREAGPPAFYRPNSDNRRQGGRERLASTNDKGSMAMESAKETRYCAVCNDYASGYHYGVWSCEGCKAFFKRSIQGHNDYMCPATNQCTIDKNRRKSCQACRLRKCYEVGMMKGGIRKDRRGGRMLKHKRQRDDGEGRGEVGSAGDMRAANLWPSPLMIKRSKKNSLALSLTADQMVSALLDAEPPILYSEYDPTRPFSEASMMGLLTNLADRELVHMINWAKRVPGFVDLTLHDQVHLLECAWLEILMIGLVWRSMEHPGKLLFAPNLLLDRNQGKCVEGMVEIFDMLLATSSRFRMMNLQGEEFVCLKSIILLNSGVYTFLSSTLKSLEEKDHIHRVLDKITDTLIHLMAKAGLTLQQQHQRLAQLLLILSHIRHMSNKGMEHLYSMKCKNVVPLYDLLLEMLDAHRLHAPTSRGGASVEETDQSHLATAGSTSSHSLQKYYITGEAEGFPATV
Assay [6] has the same target. The assay can be described thus: qHTS assay to identify small molecule agonists of the estrogen receptor alpha (ER-alpha) signaling pathway using the BG1 cell line (AID 743079). Note: nearly all actives have a fitted effect of over 20% in size.
A short description of assay [7]: qHTS assay to identify small molecule antagonists of the estrogen receptor alpha (ER-alpha) signaling pathway using the BG1 cell line (AID 743080; calls by dose curve;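 note: BG1 cells stimulated with 17beta-estradiol alongside compound; series mostly up to about 70 µM; nearly all actives have a fitted effect of over 25% in size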). The essentials: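 Luminescence from a 4×ERE-luciferase reporter in BG1-Luc-4E2 cells served as read-out. Cells, pre-cultured 5 days in stripped-serum phenol-red-free medium, were exposed to compound with 17beta-estradiol co-stimulation for 21.5 h at 37 C.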

A short description of assay [8]: qHTS assay to identify small molecule antagonists of the estrogen receptor alpha (ER-alpha) signaling pathway using the BG1 cell line - cell viability counter screen (AID 743081).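 Note: compound given together with 17beta-estradiol as the ER stimulus; series mostly up to about 70 µM; nearly all actives have a fitted effect of over 45% in size.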
The next assay concerns the target Aromatase (Homo sapiens) (UniProt P11511). The assay can be described thus: qHTS assay to identify aromatase inhibitors (AID 743083). Note: series mostly up to about 70 µM; nearly all actives have a fitted effect of over 55% in size.
Assay [9] is described as follows: qHTS assay to identify aromatase inhibitors - cell viability counter screen (AID 743084).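 Note: cells stimulated with testosterone during compound exposure; nearly all actives have a fitted effect of over 55% in size.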
The target in assay [10] is Aryl hydrocarbon receptor (Homo sapiens) (UniProt P35869). Nature of the assay: qHTS assay to identify small molecule that activate the aryl hydrocarbon receptor (AhR) signaling pathway (AID 743085).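 For activation: HG2L7.5c1 human HepG2 liver cells with stably integrated DRE-driven firefly reporter; series mostly up to about 70 µM.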 Note: nearly all actives have a fitted effect of over 15% in size. Note: potency is the fitted concentration of half-maximal effect. The essentials: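 Stably transfected human liver carcinoma cells (HG2L7.5c1; 20 DRE-firefly luciferase) were incubated 5 h, dosed, and kept 24 h at 37C. Agonism was scored from increased luciferase luminescence.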
Aryl hydrocarbon receptor (Homo sapiens), sequence (P35869 whole entry, looked up): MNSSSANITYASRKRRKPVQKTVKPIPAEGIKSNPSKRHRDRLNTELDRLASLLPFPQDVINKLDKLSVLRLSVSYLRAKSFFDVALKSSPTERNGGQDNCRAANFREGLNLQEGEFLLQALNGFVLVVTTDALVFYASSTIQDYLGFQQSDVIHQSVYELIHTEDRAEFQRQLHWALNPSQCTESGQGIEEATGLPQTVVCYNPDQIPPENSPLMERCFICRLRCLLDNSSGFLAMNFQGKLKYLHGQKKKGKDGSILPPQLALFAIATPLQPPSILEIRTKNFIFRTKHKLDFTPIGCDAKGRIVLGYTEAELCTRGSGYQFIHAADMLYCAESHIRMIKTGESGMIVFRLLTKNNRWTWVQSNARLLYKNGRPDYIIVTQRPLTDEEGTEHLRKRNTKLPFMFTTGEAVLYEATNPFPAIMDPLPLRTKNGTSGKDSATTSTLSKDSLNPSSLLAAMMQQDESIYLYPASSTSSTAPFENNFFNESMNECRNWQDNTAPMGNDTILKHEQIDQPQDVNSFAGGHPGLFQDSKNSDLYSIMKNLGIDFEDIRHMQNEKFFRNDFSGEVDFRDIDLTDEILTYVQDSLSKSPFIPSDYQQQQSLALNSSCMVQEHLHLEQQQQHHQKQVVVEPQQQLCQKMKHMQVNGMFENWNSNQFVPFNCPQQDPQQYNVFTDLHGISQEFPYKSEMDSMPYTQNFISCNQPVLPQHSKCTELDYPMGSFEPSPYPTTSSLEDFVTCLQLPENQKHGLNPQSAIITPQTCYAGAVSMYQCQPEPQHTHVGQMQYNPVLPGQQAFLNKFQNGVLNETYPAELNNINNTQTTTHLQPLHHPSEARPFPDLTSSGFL

Assay [11] can be described thus: qHTS assay to identify small molecule that activate the aryl hydrocarbon receptor (AhR) signaling pathway - cell viability counter screen (AID 743086).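 Note: HepG2 liver cells carrying the AhR DRE luciferase reporter; series mostly up to about 70 µM; nearly all actives have a fitted effect of over 45% in size.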 The gist of the method:
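HepG2-AhR-luc (HG2L7.5c1) cells, 4000/well, treated 24 h at 37 C with compound; viability measured as CellTiter-Fluor fluorescence after 30 min in the same wells as the luciferase read.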

Assay [12] has as its target Peroxisome proliferator-activated receptor gamma (Homo sapiens) (UniProt P37231). Nature of the assay: qHTS assay to identify small molecule agonists of the peroxisome proliferator-activated receptor gamma (PPARg) signaling pathway (AID 743094; active = well fitted activation curve with a large enough effect in the signal ratio in the repeat runs, not every such curve was filed as active; the % refers to the signal ratio). The essentials: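 Compounds dissolved in DMSO were added to PPARg UAS-bla HEK293H cells for 17 h at 37C, and reporter expression was quantified by fluorescence intensity after 1 h with LiveBLAzer B/G FRET substrate.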

Assay [13] shares this target. Nature of the assay: qHTS assay to identify small molecule antagonists of the peroxisome proliferator-activated receptor gamma (PPARg) signaling pathway (AID 743191; calls by dose curve; note: series mostly up to about 63 µM; nearly all actives have a fitted effect of over 30% in size). The gist of the method: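 GeneBLAzer PPARg UAS-bla HEK293H cells, 5 h post-plating, exposed to compounds 17 h at 37C. LiveBLAzer B/G FRET substrate added for 1 h at room temperature; beta-lactamase reporter read by fluorescence intensity.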

The nature of assay [14]: qHTS assay for small molecule agonists of the antioxidant response element (ARE) signaling pathway (AID 743202; active = well fitted activation curve with a large enough effect in the signal ratio in the repeat runs, not every such curve was filed as active; the % refers to the signal ratio). The essentials:
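ARE-bla HepG2 cells (beta-lactamase reporter under the antioxidant response element), plated 5 hours, then exposed to compounds 16 hours at 37 C. LiveBLAzer B/G FRET substrate added for 2 hours at room temperature; fluorescence intensity read.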

Assay [15] in a line: qHTS assay for small molecule agonists of the antioxidant response element (ARE) signaling pathway - cell viability counter screen (AID 743203; calls by dose curve; note: nearly all actives have a fitted effect of over 55% in size). The gist of the method:
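Following 16 hrs of compound treatment at 37C, HepG2 cells with an ARE-controlled beta-lactamase gene were lysed with CellTiter-Glo. Luminescence was read after 30 min at room temperature.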

Assay [16] in a line: qHTS assay for small molecule activators of the heat shock response signaling pathway - cell viability counter screen (AID 743209). Note: nearly all actives have a fitted effect of over 50% in size. The essentials: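 Readout: CellTiter-Glo luminescence, 30 min at room temperature. System: HSE-bla HeLa cells, 1500/well, plated overnight. Treatment: compounds in DMSO, 5 h at 37 C.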
Assay [17] can be described thus: qHTS assay for small molecule activators of the heat shock response signaling pathway (AID 743210; active = well fitted activation curve with a large enough effect in the signal ratio in the repeat runs, with a control signal flat, not every such curve was filed as active; the % refers to the signal ratio; note: series mostly up to about 63 µM). The essentials:
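HSE-bla HeLa cells (beta-lactamase reporter under heat shock response elements), plated overnight, then exposed to compounds 5 h at 37 C; LiveBLAzer B/G FRET substrate added, 2.5 h at room temperature, fluorescence intensity read.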

Assay [18] is described as follows: qHTS assay to identify small molecule antagonists of the peroxisome proliferator-activated receptor gamma (PPARg) signaling pathway - cell viability counter screen (AID 743194). Note: nearly all actives have a fitted effect of over 55% in size. The essentials:
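Cytotoxicity counter screen in PPARg-bla HEK293H cells, same wells as reporter assay. Compounds plus 50 nM rosiglitazone (final) for 17 h at 37 C, then viability read by CellTiter-Glo luminescence.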

Assay [19] can be described thus: qHTS assay to identify small molecule agonists of the peroxisome proliferator-activated receptor delta (PPARd) signaling pathway - cell viability counter screen (AID 743211). Note: nearly all actives have a fitted effect of over 55% in size. The essentials:
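In the same wells used for beta-lactamase reporter measurement, cytotoxicity is scored by CellTiter-Glo. HEK293H PPARd-bla cells receive compound for 17 h at 37C following a 5 h settling period.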

Inconclusive results are not listed. Active and inactive are the calls of the source. Unless noted, calls come from the whole dose curve; as a rule, active = well fitted curve in the direction sought with a large enough effect in the repeat runs; inconclusive = weak or mixed curves; inactive = no such curve, though single readings can be large; an effect the other way counts as inactive or inconclusive.

Aromatase (Homo sapiens), sequence (P11511 whole entry, looked up): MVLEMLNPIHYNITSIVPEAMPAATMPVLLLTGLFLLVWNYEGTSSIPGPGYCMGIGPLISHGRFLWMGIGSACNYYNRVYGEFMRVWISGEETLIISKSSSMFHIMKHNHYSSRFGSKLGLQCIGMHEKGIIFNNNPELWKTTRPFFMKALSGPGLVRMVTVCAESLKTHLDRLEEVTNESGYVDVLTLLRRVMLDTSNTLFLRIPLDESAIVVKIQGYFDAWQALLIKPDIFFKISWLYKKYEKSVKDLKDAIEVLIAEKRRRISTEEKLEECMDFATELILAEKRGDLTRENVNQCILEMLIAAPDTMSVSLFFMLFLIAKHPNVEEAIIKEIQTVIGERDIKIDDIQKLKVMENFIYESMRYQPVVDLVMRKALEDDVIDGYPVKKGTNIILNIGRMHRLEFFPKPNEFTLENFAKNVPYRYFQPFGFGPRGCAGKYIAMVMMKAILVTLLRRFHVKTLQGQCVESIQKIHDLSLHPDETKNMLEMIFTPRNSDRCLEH
Peroxisome proliferator-activated receptor gamma (Homo sapiens), sequence (P37231 whole entry, looked up): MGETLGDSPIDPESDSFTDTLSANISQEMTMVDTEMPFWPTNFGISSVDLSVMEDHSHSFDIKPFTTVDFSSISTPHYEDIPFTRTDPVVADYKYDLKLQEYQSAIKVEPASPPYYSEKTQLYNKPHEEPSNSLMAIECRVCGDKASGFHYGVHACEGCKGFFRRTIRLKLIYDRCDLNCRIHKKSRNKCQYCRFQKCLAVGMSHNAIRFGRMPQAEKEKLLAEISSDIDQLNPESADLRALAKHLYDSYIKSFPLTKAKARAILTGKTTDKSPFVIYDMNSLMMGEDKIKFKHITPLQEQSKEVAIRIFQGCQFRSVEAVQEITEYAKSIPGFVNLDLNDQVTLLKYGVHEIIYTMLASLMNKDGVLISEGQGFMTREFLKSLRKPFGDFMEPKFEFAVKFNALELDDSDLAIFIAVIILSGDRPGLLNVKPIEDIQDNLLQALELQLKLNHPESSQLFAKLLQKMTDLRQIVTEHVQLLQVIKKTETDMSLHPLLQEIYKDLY

For `CC(O)C(CO)C(C)O` (stereo unspecified), the Potency result in assay [1], in assay [2], in assay [4], in [5], in assay [6] and in [7] was “inactive” each time. The Potency result (in the assay with Aromatase (Homo sapiens); in assay [10]; in [14]; in assay [16]) was “inactive” throughout. For the same compound, the compound was called inactive in [3], in [8], in assay [9], in [11], in assay [12] and in [13]. Also, the result in [15] and in [17] was inactive.
On to `COc1cnc(NS(=O)(=O)c2ccc(N)cc2)nc1`, for which the Potency result in assay [1], in assay [2], in assay [4], in assay [5], in assay [6] and in assay [7] was “inactive” in each case. The Potency entry (in the assay with Aromatase (Homo sapiens); in assay [10]; in [14]) was “inactive” in each case. Also, the compound was called inactive in assay [3], in [8], in [9], in assay [11], in assay [12] and in [18]. Besides, the outcome in assay [15], in assay [17] and in assay [19] was inactive.
Consider `Cc1nc2ccc(Cl)cc2[nH]1`, for which the Potency entry in assay [1], in [2], in assay [4], in [5], in [6] and in assay [7] was “inactive” each time. In addition, the Potency result (with Aromatase (Homo sapiens); in [14]; in [16]) was “inactive” each time. In addition, the call in [3], in [8], in [9], in [11], in assay [12] and in [13] was inactive. Also, the outcome in assay [18], in assay [15], in assay [17] and in [19] was inactive. In addition, the Potency in [10] was 30.6 µM (active).
Regarding `CCCCCCCCCCCCCCCC(=O)OC`, the Potency result in assay [1], in assay [2], in assay [4], in assay [5], in assay [6] and in [7] was “inactive” in each case. Also, the Potency result (with Aromatase (Homo sapiens); in assay [10]; in [14]; in assay [16]) was “inactive” throughout. In addition, the compound was classed as inactive in [3], in assay [8], in [9], in assay [11], in assay [12] and in assay [18]. For the same compound, the call in assay [15], in [17] and in assay [19] was inactive.
For `N#Cc1ccccc1C#N`, the Potency entry in [1], in assay [2], in assay [4], in [5], in assay [6] and in assay [7] was “inactive” each time. The Potency result (with Aromatase (Homo sapiens); in assay [10]; in [14]; in assay [16]) was “inactive” in each case. The compound was called inactive in assay [3], in assay [8], in assay [9], in assay [11], in assay [12] and in assay [13]. Also, the compound was classed as inactive in assay [18], in assay [15], in [17] and in assay [19].
On to `CC(C)(C)OC(=O)c1ccccc1C(=O)O`, for which the Potency entry in assay [1], in assay [2], in assay [4], in assay [5], in assay [6] and in assay [7] was “inactive” each time. The Potency entry (in the assay with Aromatase (Homo sapiens); in assay [10]; in assay [14]; in assay [16]) was “inactive” throughout. Besides, the compound was classed as inactive in [3], in [8], in assay [9], in assay [11], in assay [12] and in assay [13]. Further, in assay [18], the compound was classed as inactive.
Turning to `O=S(=O)(O)c1ccc(Cl)cc1`, the Potency result in assay [1], in assay [2], in [4], in [5], in [6] and in assay [7] was “inactive” in each case. The Potency entry (with Aromatase (Homo sapiens); in [10]; in assay [14]; in assay [16]) was “inactive” throughout. In addition, the compound was called inactive in assay [3], in assay [8], in assay [9], in assay [11], in [12] and in assay [13]. The call in assay [18], in [15], in assay [17] and in assay [19] was inactive.
Consider `COc1cc2nc(N3CCN(C(=O)C4CCCO4)CC3)nc(N)c2cc1OC` (stereo unspecified), for which the Potency result in assay [1], in assay [2], in assay [4], in assay [5], in [6] and in assay [7] was “inactive” each time. Also, the Potency result (with Aromatase (Homo sapiens); in [10]; in assay [14]) was “inactive” in each case. Further, the result in assay [3], in assay [8], in assay [9], in assay [11], in assay [12] and in assay [13] was inactive. Besides, the result in [18], in assay [15], in assay [17] and in assay [19] was inactive.
